We go through 21 molecules from PubChem BioAssay.

Values without a mark were called inactive. For part of these data: Results with a measured potency or affinity are listed apart. Activity calls are given as the source filed them. Unless noted, no rule for the calls is given here.

Assay [1] is described as follows: antimalarial activity against Dd2 strain (AID 2302;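 active = growth inhibition above 50% at the single 2 µM test dose, taken to imply half-maximal potency below 2 µM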;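 also: 0% = DMSO untreated growth and 100% = chloroquine plus artemisinin killed control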). The note with it: P. falciparum Dd2 in RBCs, LDH growth readout, 72 h; at 2 µM; active compounds read high.
The nature of assay [2]: human hepatoma cell viability loss – ATP luminescence, cytotoxicity control for P. falciparum antimalarial project, primary screen (AID 2303;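 active = inhibition above 50%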;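 also: 0% = DMSO wells and 100% = digitonin-killed cells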). The note with it: HepG2 viability, 24-48 h, at 10 µM, active compounds read high.
The target of assay [3] is L-lactate dehydrogenase (Plasmodium falciparum (isolate CDC / Honduras)) (UniProt Q27743). Briefly: PfLDH activity inhibition – cell lysate, 3D7 strain, counter-screen for P. falciparum growth inhibition project (AID 2304).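 Also: 0% = vehicle and 100% = reference inhibitor.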 The note with it: P. falciparum 3D7 crude extract, LDH APAD/NBT absorbance; at 2 µM; active compounds read high.
Assay [4] is described as follows: inhibition of 3D7 malaria parasite growth – strain 3D7 (AID 2306).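 Also: 0% = DMSO wells and 100% = chloroquine plus artemisinin control wells.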 To be noted: P. falciparum 3D7 erythrocytic growth, LDH absorbance, 72 h; at 2 µM; active compounds read high.
Assay [5] deals with Calcium-dependent protein kinase 1 (Plasmodium falciparum (isolate 3D7)) (UniProt P62344). Briefly: PfCDPK1 kinase inhibitors, biochemical, TCAMS library (AID 1159585; cut-off not given, nearly all actives have IC50 up to about 0.98 µM;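 also: inhibitors leave more ATP so luminescence rises with inhibition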). The note with it: recombinant PfCDPK1, Kinase-Glo ATP depletion luminescence.
Assay [6] has as its target Plasmodium falciparum protein kinase 6 (PK6, PF3D7_1337100) (UniProt Q8IDW1). The assay can be described thus: PfPK6 kinase inhibitors, biochemical, TCAMS library (AID 1159586). The note with it: recombinant PfPK6, Kinase-Glo ATP depletion luminescence.
Assay [7] has as its target Protein kinase 7 (PK7), Plasmodium falciparum 3D7 (PF3D7_0213400) (UniProt Q7YTF7). The assay can be described thus: inhibition of Plasmodium PK7 catalytic activity – biochemical, TCAMS antimalarial set, Kinase-Glo luminescence (AID 1159587). To be noted: recombinant PfPK7, Kinase-Glo ATP depletion luminescence.
Assay [8] addresses Calcium-dependent protein kinase 4 (Plasmodium falciparum (isolate 3D7)) (UniProt Q8IBS5). Briefly: PfCDPK4 kinase inhibitors, biochemical, TCAMS library (AID 1159588; cut-off not given, nearly all actives have IC50 up to about 0.91 µM). The note with it: recombinant PfCDPK4, Kinase-Glo ATP depletion luminescence.

L-lactate dehydrogenase (Plasmodium falciparum (isolate CDC / Honduras)), sequence (Q27743 whole entry, looked up): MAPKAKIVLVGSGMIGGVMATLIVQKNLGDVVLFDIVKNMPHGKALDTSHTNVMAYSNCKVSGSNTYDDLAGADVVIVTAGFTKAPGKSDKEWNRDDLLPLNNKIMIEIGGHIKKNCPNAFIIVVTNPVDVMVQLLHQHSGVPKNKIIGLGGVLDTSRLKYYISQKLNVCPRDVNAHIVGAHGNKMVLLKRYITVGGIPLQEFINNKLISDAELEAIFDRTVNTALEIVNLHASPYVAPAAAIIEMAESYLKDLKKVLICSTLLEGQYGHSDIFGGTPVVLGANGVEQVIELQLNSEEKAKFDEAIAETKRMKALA
Calcium-dependent protein kinase 1 (Plasmodium falciparum (isolate 3D7)), sequence (P62344 whole entry, looked up): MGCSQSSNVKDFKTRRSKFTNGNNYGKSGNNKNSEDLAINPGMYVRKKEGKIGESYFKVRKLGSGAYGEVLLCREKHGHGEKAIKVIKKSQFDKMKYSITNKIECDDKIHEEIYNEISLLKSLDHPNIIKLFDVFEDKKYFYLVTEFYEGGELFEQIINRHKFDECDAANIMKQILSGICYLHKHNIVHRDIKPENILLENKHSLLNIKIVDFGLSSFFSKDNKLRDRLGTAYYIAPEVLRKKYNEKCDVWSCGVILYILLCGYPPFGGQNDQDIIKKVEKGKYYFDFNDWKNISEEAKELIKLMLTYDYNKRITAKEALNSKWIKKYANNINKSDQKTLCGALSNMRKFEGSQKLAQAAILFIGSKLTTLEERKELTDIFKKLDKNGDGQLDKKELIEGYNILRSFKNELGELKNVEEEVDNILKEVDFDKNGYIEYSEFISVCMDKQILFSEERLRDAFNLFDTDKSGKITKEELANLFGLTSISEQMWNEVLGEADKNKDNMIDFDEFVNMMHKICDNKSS
Protein kinase 7 (PK7), Plasmodium falciparum 3D7 (PF3D7_0213400), sequence (Q7YTF7 1-343): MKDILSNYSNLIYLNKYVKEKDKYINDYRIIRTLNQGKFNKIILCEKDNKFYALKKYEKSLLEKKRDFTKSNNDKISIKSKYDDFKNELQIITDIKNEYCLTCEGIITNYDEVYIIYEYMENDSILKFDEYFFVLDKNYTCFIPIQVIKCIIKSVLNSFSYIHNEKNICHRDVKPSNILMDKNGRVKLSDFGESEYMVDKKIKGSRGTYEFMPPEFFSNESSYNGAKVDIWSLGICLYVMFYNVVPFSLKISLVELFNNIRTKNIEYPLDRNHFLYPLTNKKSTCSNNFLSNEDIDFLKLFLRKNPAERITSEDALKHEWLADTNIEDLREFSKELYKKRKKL
Calcium-dependent protein kinase 4 (Plasmodium falciparum (isolate 3D7)), sequence (Q8IBS5 whole entry, looked up): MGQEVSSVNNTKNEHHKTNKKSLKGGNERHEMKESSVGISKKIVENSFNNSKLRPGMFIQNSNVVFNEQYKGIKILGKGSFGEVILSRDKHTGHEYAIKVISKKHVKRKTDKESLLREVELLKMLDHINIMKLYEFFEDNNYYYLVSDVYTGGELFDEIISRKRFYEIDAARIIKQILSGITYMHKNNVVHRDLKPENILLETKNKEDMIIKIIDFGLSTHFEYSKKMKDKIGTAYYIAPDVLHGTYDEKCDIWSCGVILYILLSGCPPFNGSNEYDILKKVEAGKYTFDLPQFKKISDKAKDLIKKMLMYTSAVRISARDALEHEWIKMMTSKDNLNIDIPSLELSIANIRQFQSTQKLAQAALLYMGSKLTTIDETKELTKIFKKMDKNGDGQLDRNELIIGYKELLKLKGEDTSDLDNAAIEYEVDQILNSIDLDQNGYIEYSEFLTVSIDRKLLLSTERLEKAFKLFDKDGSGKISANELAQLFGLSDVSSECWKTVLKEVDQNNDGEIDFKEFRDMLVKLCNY
Plasmodium falciparum protein kinase 6 (PK6, PF3D7_1337100), sequence (Q8IDW1 1-305): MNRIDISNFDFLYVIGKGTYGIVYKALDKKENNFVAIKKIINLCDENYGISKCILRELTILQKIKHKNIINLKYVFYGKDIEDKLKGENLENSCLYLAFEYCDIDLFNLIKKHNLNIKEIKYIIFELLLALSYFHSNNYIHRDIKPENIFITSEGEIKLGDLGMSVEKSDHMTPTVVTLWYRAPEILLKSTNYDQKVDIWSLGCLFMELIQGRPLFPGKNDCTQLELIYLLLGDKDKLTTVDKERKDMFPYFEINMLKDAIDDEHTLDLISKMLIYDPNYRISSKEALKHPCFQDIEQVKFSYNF

As to `CC(=O)N(C)C1CCN(Cc2cccc(-c3ccc(-c4nc5ccc(C(F)(F)F)cc5[nH]4)cc3)c2)C1` (stereo not drawn), the growth inhibition in assay [1] is 94% (active); in assay [4] it was 100% (active). For the same molecule, the inhibition in assay [2] was 31%; in assay [3] it was 3%. Also, the result in assay [5], in assay [6], in assay [7] and in assay [8] was inactive.

For `CC(C)(C)OC(=O)Cn1cnc2cc(NC(=O)c3cc([N+](=O)[O-])cc([N+](=O)[O-])c3)ccc21`, the growth inhibition in assay [1] was 97% (active); in assay [4], 100% (active). In addition, the inhibition is 11% in assay [2] and 5% in assay [3]. The outcome in assay [5], in assay [6], in assay [7] and in assay [8] was inactive.

For the molecule `CN(C)C(CNC(=O)c1cc(-c2ccncc2)c(-c2ccc(NC(=O)Nc3cccc(Cl)c3)cc2)o1)c1ccccc1` (stereo not drawn), the growth inhibition in assay [1] is 100% (active); in assay [4], 101% (active). Moreover, the figures for the inhibition in assay [2] and in assay [3] were 12% and -1%, respectively. Also, the result in assay [5], in assay [6], in assay [7] and in assay [8] was inactive.

As for `Cc1nc(C)c(CC(=O)Nc2cccc(-c3cccc(-c4nc5c(C)cccc5[nH]4)c3)c2)s1`, the growth inhibition was 35% in assay [1] and 92% (active) in assay [4]. Besides, the inhibition is 43% in assay [2] and -6% in assay [3]. Also, the outcome in assay [5], in assay [6], in assay [7] and in assay [8] was inactive.

Consider `CS(=O)(=O)c1ccc2c(c1)CCN(CCC1CCC(NC(=O)c3cc4cccc(Br)c4[nH]3)CC1)CC2` (stereo not drawn), for which the growth inhibition is 7% in assay [1] and 92% (active) in assay [4]. In addition, the inhibition in assay [2] was 27%; in assay [3], -8%. Moreover, the outcome in assay [5], in assay [6], in assay [7] and in assay [8] was inactive.

On to `COc1cc2c(cc1S(=O)(=O)c1ccc(OCc3ccc(Cl)cc3)cc1)CCN(Cc1ccc(NC(C)=O)s1)CC2`, for which the figures for the growth inhibition in assay [1] and in assay [4] were -3% and 89% (active), respectively. The inhibition in assay [2] is 3%; in assay [3], -2%. Also, the outcome in assay [5], in assay [6], in assay [7] and in assay [8] was inactive.

For the molecule `O=C(/C=C/c1ccc(Cl)c(Cl)c1)NCCCCCN1CCC(NC(=O)Nc2ccc(F)cc2F)CC1`, the growth inhibition in assay [1] is 23%; in assay [4], 102% (active). Also, the inhibition in assay [2] is 14%; in assay [3] it was 2%. Also, the result in assay [5], in assay [6], in assay [7] and in assay [8] was inactive.

On to `COc1ccc2[nH]cc(C3CCN(CCC4CCN(C(=O)/C=C/c5ccc(Cl)c(Cl)c5)CC4)CC3)c2c1`, for which the growth inhibition in assay [1] is 56% (active); in assay [4], 101% (active). The figures for the inhibition in assay [2] and in assay [3] were 52% (active) and 3%, respectively. Moreover, the result in assay [5], in assay [6], in assay [7] and in assay [8] was inactive.

Take `Cc1nc(-c2cccc(C(=O)N(Cc3cncn3Cc3cccc(C(F)(F)F)c3)CC3CC3)c2)cs1`: the growth inhibition was 17% in assay [1] and 97% (active) in assay [4]. In addition, the inhibition in assay [2] was 7%; in assay [3] it was 4%. The outcome in assay [5], in assay [6], in assay [7] and in assay [8] was inactive.

Consider `Cn1cncc1-c1cc2c(Nc3ccc(OCc4ccccc4)cc3)ncnc2cn1`, for which the growth inhibition is 75% (active) in assay [1] and 99% (active) in assay [4]. The inhibition was -1% in assay [2] and 4% in assay [3]. The outcome in assay [5], in assay [6], in assay [7] and in assay [8] was inactive.

With `CCCCCCCCc1[nH]c(C)c(Br)c(=O)c1Br`, the growth inhibition in assay [1] was 95% (active); in assay [4], 96% (active). Moreover, the inhibition in assay [2] and in assay [3] was 2% throughout. Also, the outcome in assay [5], in assay [6], in assay [7] and in assay [8] was inactive.

Regarding `Cc1cc(CNCCCCCCCNCc2ccc(-c3ccccc3)cc2)ccc1O`, the growth inhibition in assay [1] was 6%; in assay [4] it was 97% (active). Further, the results for the inhibition in assay [2] and in assay [3] were 49% and -2%, respectively. Further, the result in assay [5], in assay [6], in assay [7] and in assay [8] was inactive.

Turning to `Cc1cc(-c2cccc(CNC3CCCC3)c2)ccc1S(=O)(=O)NCCN1CCCC1`, the growth inhibition in assay [1] was 7%; in assay [4], 81% (active). The results for the inhibition in assay [2] and in assay [3] were 38% and 2%, respectively. Moreover, the result in assay [5], in assay [6], in assay [7] and in assay [8] was inactive.

Take `O=C(CSc1nn(-c2ccccc2)c(=S)s1)c1c[nH]c2ccccc12`: the growth inhibition in assay [1] is 68% (active); in assay [4] it was 93% (active). Further, the inhibition in assay [2] was -7%; in assay [3], -1%. The outcome in assay [5], in assay [6], in assay [7] and in assay [8] was inactive.

`CN(C)c1ccc(NC(=O)Nc2ccnc3ccc(Br)cc23)cc1`: the growth inhibition is 21% in assay [1] and 91% (active) in assay [4]. Also, the inhibition in assay [2] is -5%; in assay [3], 6%. In addition, the result in assay [5], in assay [6], in assay [7] and in assay [8] was inactive.

Regarding `COc1ccc2[nH]cc(C3CCN(CCCCCNC(=O)c4ccc(-c5ccccc5)cc4)CC3)c2c1`, the growth inhibition in assay [1] is 16%; in assay [4] it was 96% (active). The values for the inhibition in assay [2] and in assay [3] were 50% (active) and -8%, respectively. For the same molecule, the result in assay [5], in assay [6], in assay [7] and in assay [8] was inactive.

Turning to `OCC1CCN(Cc2ccc(-c3ccc(-c4nc5ccc(C(F)(F)F)cc5[nH]4)s3)cc2)CC1`, the figures for the growth inhibition in assay [1] and in assay [4] were 90% (active) and 102% (active), respectively. In addition, the inhibition was 35% in assay [2] and -2% in assay [3]. The result in assay [5], in assay [6], in assay [7] and in assay [8] was inactive.

Regarding `N#Cc1ccc2c(c1)CCN(CCC1CCC(NC(=O)/C=C/c3cccc4cc[nH]c34)CC1)CC2` (stereo not drawn), the figures for the growth inhibition in assay [1] and in assay [4] were 29% and 89% (active), respectively. For the same molecule, the inhibition in assay [2] was 22%; in assay [3] it was -3%. The result in assay [5], in assay [6], in assay [7] and in assay [8] was inactive.

With `CCn1c(C2CCN(CCC3CCN(C(=O)/C=C/c4ccc(Cl)c(Cl)c4)CC3)CC2)nc2ccccc21`, the growth inhibition was 0% in assay [1] and 86% (active) in assay [4]. Also, the inhibition in assay [2] is 17%; in assay [3], 2%. Also, the outcome in assay [5], in assay [6], in assay [7] and in assay [8] was inactive.

On to `CCOc1c(Br)cc(C)cc1CNCCCNc1nc2ccccc2[nH]1`, for which the growth inhibition is 5% in assay [1] and 93% (active) in assay [4]. Moreover, the inhibition in assay [2] is 24%; in assay [3], 6%. Further, the outcome in assay [5], in assay [6], in assay [7] and in assay [8] was inactive.

`Cc1[nH]c(C)c(-c2ccc(OCc3cc(C(F)(F)F)cc(C(F)(F)F)c3)nc2)c(=O)c1Cl`: the growth inhibition in assay [1] was 96% (active); in assay [4], 98% (active). Further, the inhibition in assay [2] is 19%; in assay [3] it was -1%. Besides, the outcome in assay [5], in assay [6], in assay [7] and in assay [8] was inactive.
